This passage reports sensor-assay potency score (higher = more potent) results from the OligoGym collection.
Note: reference of the scale not given here.

This experiment deals with ATP2B3. Kind of experiment: pooled miR-30 sensor sort-seq; sequence = guide strand. The conditions noted are these: shRNA.
As to TTGTCGGTGGGAGACGACCGGG, the sensor-assay potency score (higher = more potent) was -1.43.

Sequence AAAAAAAACAACTACAACCTTG came in with a sensor-assay potency score (higher = more potent) of -0.501.

Take TTAAACAAGGACATCAGGGAAC: the sensor-assay potency score (higher = more potent) is -0.472.

In the case of TAAAACATATTTATGAACTGAA, the sensor-assay potency score (higher = more potent) is -0.383.

Regarding TTTTTTTGCATGAAGATGCTGA, the sensor-assay potency score (higher = more potent) is 0.145.

For the sequence TTTTTCAAGAGGATCTCTGAGG, the sensor-assay potency score (higher = more potent) is -0.749.

Regarding TTGGCTTCTTTTGAACTCTTGG, the sensor-assay potency score (higher = more potent) amounted to 0.325.

For the sequence TGAAACTGCAGGAACTTGGAGA, the sensor-assay potency score (higher = more potent) is 0.195.

Turning to TTGATCAGAAACTCGGGCGTGG, the sensor-assay potency score (higher = more potent) turned out to be 0.126.

In the case of TTTGCTTTTAATATCTATTGGC, the sensor-assay potency score (higher = more potent) stood at 0.393.

In the case of TTTTCTTGACAGAGTAAGCTAA, the sensor-assay potency score (higher = more potent) is -0.151.

Sequence TTGAAGAACACAAAGACCCTCA returned a sensor-assay potency score (higher = more potent) of 0.724.

The sequence TTGACTGCTTCTGCTCAGGGGT displayed a sensor-assay potency score (higher = more potent) of -0.897.

AAAACAACTACAACCTTGCTAC yielded a sensor-assay potency score (higher = more potent) of -0.0751.

Turning to TATTGTACATAGACCGGCGTGC, the sensor-assay potency score (higher = more potent) turned out to be 0.677.

Consider TTGTAAAGCTTGTCTTCCGGGA, for which the sensor-assay potency score (higher = more potent) is -0.394.

Regarding TTTCTTGACAGAGTAAGCTAAG, the sensor-assay potency score (higher = more potent) is -0.513.

Sequence TTGCTGTTCAAGATGTTGGTGC gave a sensor-assay potency score (higher = more potent) of 0.726.

As for TTAGGCAACTTTATACAGCAGC, the sensor-assay potency score (higher = more potent) is -0.477.
